Many of the other results were omitted from the sample, so hits are more common in it than they were.
ERp5 block – inhibitors of human ERp5; ERp5 insulin aggregation, absorbance 650 nm, 90 min; inhibition, % at 9.99 µM; 0.05% of 350,000 active; Q15084; AID 651711;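 active = mean replicate inhibition above about 25%, with every replicate also reaching it, limit read from the data, passing the limit was not always enough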
Target sequence (Q15084 whole entry, looked up): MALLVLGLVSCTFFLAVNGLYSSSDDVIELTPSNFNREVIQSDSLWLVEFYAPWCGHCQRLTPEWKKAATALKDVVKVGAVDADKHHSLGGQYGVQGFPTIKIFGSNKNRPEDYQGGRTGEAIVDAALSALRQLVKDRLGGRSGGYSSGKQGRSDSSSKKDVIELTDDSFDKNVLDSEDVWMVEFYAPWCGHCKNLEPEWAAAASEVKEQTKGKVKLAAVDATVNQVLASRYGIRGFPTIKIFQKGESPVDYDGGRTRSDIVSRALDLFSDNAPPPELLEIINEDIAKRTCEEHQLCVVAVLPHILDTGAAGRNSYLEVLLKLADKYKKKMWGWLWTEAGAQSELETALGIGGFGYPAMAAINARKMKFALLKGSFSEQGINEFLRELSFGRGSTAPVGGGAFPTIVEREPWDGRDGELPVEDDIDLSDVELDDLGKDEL
PglD DTNB – inhibitors of Campylobacter jejuni PglD acetyltransferase. purified PglD enzyme, DTNB colorimetric CoA detection. inhibition, % at 12.5 µM. AID 602405. 0.098% of 360,000 active; in the data active = inhibition above about 16%, passing the limit was not always enough
ARNT-TACC3 inh – ARNT/TACC3 interaction disruption; Q9Y6A5; AlphaScreen His-ARNT PAS-B/GST-TACC3 binding, luminescence; TACC3 fragment carries E629A point mutation; inhibition, % at 9.99 µM; 0.66% of 390,000 active;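 active = mean inhibition of replicates at least 50% and at least half of replicates each reaching 50%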
CendR NRP1 mod – alters CendR peptide binding to human NRP-1; O14786; 0.85% of 360,000 active; inhibition, % at 25 µM; FAM-RPARPAR peptide binding to NRP-1, fluorescence polarization;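 active = inhibition or corrected inhibition above about 18%, plus a signal ratio from 0.5 to 1.5, limit read from the data, passing the limit was not always enough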
PDI inh – inhibitors of human protein disulfide isomerase. P07237. PDI insulin aggregation turbidity, A650, 90 min. inhibition, % at 10 µM. 0.052% of 350,000 active. AID 588391;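 active = mean inhibition across replicates of 30% or more, whatever share of single replicates reach that level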
ALR inh – human ALR oxidase inhibition via reduced H2O2 | 3.8% of 290,000 active | purified ALR, DTT oxidation, H2O2 HRP-luminol luminescence | P55789 | inhibition, % (no concentration beside the values) | AID 485317;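 active = mean replicate inhibition above about 79%, with every replicate also reaching it, limit read from the data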
Large screens that a line does not name were inactive.

CCC(=O)Nc1ccc2c(c1)OC[C@@H](C)N(Cc1cccnc1)C[C@H](C)[C@@H](OC)CN(C)C2=O	none (no result: ARNT-TACC3 inh, CendR NRP1 mod, PDI inh, ALR inh)
CN(C)C(=O)C[C@H]1CC[C@@H]2[C@H](COc3ccc(NC(=O)c4ccc(F)c(F)c4)cc3C(=O)N2C)O1	none (no result: CendR NRP1 mod, PDI inh, ALR inh)
CCOC(=O)Cc1c(C)c2c(C)[nH]nc2oc1=O	CendR NRP1 mod 43.0 (no result: ERp5 block)
C/C=C/c1cnc2c(c1)C(=O)N([C@@H](C)CO)C[C@H](C)[C@H](CN(C)Cc1ccc(F)cc1)O2	none (no result: ARNT-TACC3 inh, CendR NRP1 mod, PDI inh, ALR inh)
C=CCn1c(SCCN2C(=O)c3ccccc3C2=O)nc2scc(-c3ccc(F)cc3)c2c1=O	ARNT-TACC3 inh 55 (no result: PglD DTNB, ALR inh)
CO[C@@H]1CN(C)C(=O)c2ccc(NC(=O)C3CC3)cc2OC[C@H](C)N(C(=O)C2CCOCC2)C[C@H]1C	none (no result: CendR NRP1 mod, PDI inh, ALR inh)
Cn1c(N)c(-c2nc3cccnc3n2C)sc1=S	ALR inh 92 (no result: PglD DTNB)
S=c1[nH]nc(Nc2cccc(Cl)c2)s1	ALR inh 99 (no result: PglD DTNB)
CCc1sc(NS(C)(=O)=O)nc1-c1ccccc1	ALR inh 98
Cc1ccc(NC(=O)CSCC(=O)N(C)CC(=O)Nc2cccc(F)c2)cc1	ALR inh 99
Cc1cc(C)n(CC2CC(=O)N(c3ccccc3)C2=O)n1 (stereo unspecified)	CendR NRP1 mod 29 (no result: PglD DTNB)
COC(=O)Cn1cnc2ccccc2c1=O	none (no result: ERp5 block)
Cc1ccc2occ(/C=N/NC(=O)c3ccc(O)cc3)c(=O)c2c1	ALR inh 98
CCNC(=S)Nc1cc(-c2ccc(Cl)cc2)[nH]n1	ALR inh 97 (no result: PglD DTNB)
Cc1ccc(C(=O)COC(=O)COc2ccccc2C)cc1	none
O=C(Nc1ccnn1C1CCN(C(=O)c2ccc(F)c(Cl)c2)CC1)C1CC1	none
CCc1cc(=O)[nH]c(SCc2cccc3ccccc23)n1	ALR inh 98 (no result: ERp5 block, ARNT-TACC3 inh)
O=C(Nc1cccc(F)c1)N1CC(=O)N2[C@@H](CO)[C@H](c3ccc(C#CC4CC4)cc3)[C@@H]2C1	none (no result: PglD DTNB, ARNT-TACC3 inh, CendR NRP1 mod, PDI inh, ALR inh)
N#Cc1ccc(-c2ccc([C@H]3[C@@H](CO)N4CCCCN(S(=O)(=O)c5ccccc5)C[C@@H]34)cc2)cc1	none (no result: CendR NRP1 mod, PDI inh, ALR inh)
C[C@H](CO)N1C[C@H](C)[C@H](CN(C)S(=O)(=O)c2cn(C)cn2)Oc2ccc(NC(=O)Cc3ccccc3)cc2C1=O	none (no result: CendR NRP1 mod, PDI inh, ALR inh)
CO[C@@H]1CN(C)C(=O)c2cc(NC(=O)C3CC3)ccc2OC[C@H](C)N(Cc2ccccc2)C[C@@H]1C	none (no result: CendR NRP1 mod, PDI inh, ALR inh)
O=C(C=Cc1ccco1)c1ccco1	none (no result: ALR inh)
COC(=O)C[C@H]1CC[C@H]2[C@@H](COc3ccc(NC(=O)c4cccc(Cl)c4)cc3C(=O)N2C)O1	none (no result: PglD DTNB, ARNT-TACC3 inh, CendR NRP1 mod, PDI inh, ALR inh)
COc1cc(SC#N)ccc1N=Cc1c(C)[nH]n(-c2cccc3ccccc23)c1=O	ALR inh 98.8 (no result: ERp5 block, PglD DTNB, ARNT-TACC3 inh, CendR NRP1 mod, PDI inh)
CC(C)=CCc1c(O)ccc2c1OC(c1ccc(O)c(O)c1)CC2=O (stereo unspecified)	ALR inh inconclusive (no result: PDI inh)
COc1ccc([C@H]2/C=C\CN(Cc3ccc(N(C)C)cc3)[C@@H](C)C(=O)N2Cc2ccc(F)cc2)cc1	ALR inh 98
C[C@@H]1CCCCO[C@H](CN(C)C(=O)CCC(F)(F)F)[C@H](C)CN([C@H](C)CO)C(=O)c2cc(NS(=O)(=O)c3ccc(F)cc3)ccc2O1	none (no result: CendR NRP1 mod, PDI inh, ALR inh)
Cc1cccc(Oc2ccc(NS(=O)(=O)c3ccc(C)c(C(=O)O)c3)cc2)c1	ERp5 block 26.1
CCCCNC(=O)c1ccc2c(SCC(=O)O)c3c(nc2c1)CCCC3	none (no result: ERp5 block, ALR inh)
CN1N=C(/C=C/c2ccccc2)CCC1=O	none (no result: PglD DTNB)
CC(C)n1c(NCc2cccs2)nc2ccccc21	ALR inh 98 (no result: ERp5 block)
C=CCNC(=S)NNC(=O)c1ccc(Br)cc1	none (no result: ERp5 block, PglD DTNB)
Cc1ccc(/C=N/NC(=O)c2ccoc2C)o1	none (no result: ERp5 block, PglD DTNB)
O=C(CSc1nc(NS(=O)(=O)c2ccccc2)cc(=O)[nH]1)Nc1ccc(F)cc1	PglD DTNB 25, ALR inh 98 (no result: ERp5 block)
CC(=O)Nc1ccc(NC(=O)C2CCN(C(=O)c3ccc([N+](=O)[O-])cc3)CC2)cc1	none (no result: PglD DTNB, ARNT-TACC3 inh)

Screening results deposited in PubChem by several laboratories.
